# Test results published in the supplement of paper PMC6555819.
# What was measured:
# Test in all cases: PBM binding z-score (relative to random genomic background probes); higher = stronger binding; sequences stand for … in GC…GCGATTGACAGCGTAGAATGAAGG
# [1] = system: FXR:RXRa (NR concentration 270 nM, RXRa partner concentration 90 nM)
# Procedure, shortened: (§1)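 Scanned fluorescence from custom Agilent 4×180K protein-binding microarrays was regression-normalized. Binding z-scores use random background probes as reference. Ligand-free nuclear receptor dimers were incubated on the arrays for 1 h and detected with antibodies against each partner (one per run).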
# [2] = system: LXRa:RXRa (NR concentration 270 nM, RXRa partner concentration 90 nM)
# Procedure, shortened: as §1
# [3] = system: LXRa homodimer (NR concentration 270 nM)
# Procedure, shortened: as §1
# [4] = system: LXRb:RXRa (NR concentration 270 nM, RXRa partner concentration 90 nM)
# Procedure, shortened: as §1
# [5] = system: LXRb homodimer (NR concentration 270 nM)
# Procedure, shortened: as §1
# [6] = system: PPARa:RXRa (NR concentration 270 nM, RXRa partner concentration 90 nM)
# Procedure, shortened: as §1
# [7] = system: PPARg:RXRa (NR concentration 180 nM, RXRa partner concentration 90 nM)
# Procedure, shortened: as §1
# [8] = system: PPARg:RXRa 270nM:90nM, anti-RXR (NR concentration 270 nM, RXRa partner concentration 90 nM)
# Procedure, shortened: as §1
# [9] = system: PPARg:RXRa 30nM:10nM, anti-RXR (NR concentration 30 nM, RXRa partner concentration 10 nM)
# Procedure, shortened: as §1
# [10] = system: PPARg:RXRa 90nM:30nM, anti-RXR (NR concentration 90 nM, RXRa partner concentration 30 nM)
# Procedure, shortened: as §1
# [11] = system: PPARg:RXRa DBDmut IVT, anti-RXR (DBD mutation: RXRa K156A/R161A, NR concentration 270 nM, RXRa partner concentration 90 nM)
# Procedure, shortened: as §1
# [12] = system: PPARg:RXRa IVT, anti-PPARg (NR concentration 270 nM, RXRa partner concentration 90 nM)
# Procedure, shortened: as §1
# [13] = system: PPARg DBDmut:RXRa IVT, anti-PPARg (DBD mutation: PPARg1 K132A/R137A, NR concentration 270 nM, RXRa partner concentration 90 nM)
# Procedure, shortened: as §1
# [14] = system: PPARg DBDmut IVT, anti-PPARg (DBD mutation: PPARg1 K132A/R137A, NR concentration 270 nM)
# Procedure, shortened: as §1
# [15] = system: PPARg homodimer (NR concentration 180 nM)
# Procedure, shortened: as §1
# [16] = system: PXR:RXRa (NR concentration 270 nM, RXRa partner concentration 90 nM)
# Procedure, shortened: as §1
# [17] = system: PXR homodimer (NR concentration 270 nM)
# Procedure, shortened: as §1
# [18] = system: RARa:RXR (NR concentration 270 nM, RXRa partner concentration 90 nM)
# Procedure, shortened: as §1
# [19] = system: RARa homodimer (NR concentration 270 nM)
# Procedure, shortened: as §1
# [20] = system: RARb:RXRa (NR concentration 270 nM, RXRa partner concentration 90 nM)
# Procedure, shortened: as §1
Sequence,PBM binding z-score [1],PBM binding z-score [2],PBM binding z-score [3],PBM binding z-score [4],PBM binding z-score [5],PBM binding z-score [6],PBM binding z-score [7],PBM binding z-score [8],PBM binding z-score [9],PBM binding z-score [10],PBM binding z-score [11],PBM binding z-score [12],PBM binding z-score [13],PBM binding z-score [14],PBM binding z-score [15],PBM binding z-score [16],PBM binding z-score [17],PBM binding z-score [18],PBM binding z-score [19],PBM binding z-score [20]
ATATGTAGGTTAACGGTCATTCAGGTTGGTTCGC,2.12,2.46,2.98,2.2,1.2,5.22,9.32,8.6,7.82,9.3,8.01,8.1,3.09,2.01,2.2,1.84,0.701,2.01,0.573,2.41
CGTTACGGGTCAAGGTTATAGCACGGGTGGTACG,5.94,3.83,0.0546,3.09,-0.0956,5.35,4.95,4.72,1.51,3.37,2.15,3.69,0.343,-0.183,1.78,3.44,0.111,3.92,0.367,4.29
ATCGAAAGGTCGAGATGAGTATAGAGAAAGGGAA,3.74,3.2,0.146,2.54,0.748,4.2,2.56,2.97,0.989,2,-0.278,1.33,1.47,1.2,1.05,2.02,0.117,2.52,0.436,3.66
ATATGTAGGTTAGCTGGGGTCATTAAGACTAGGC,4.6,5.39,2.55,4.58,1.38,5.13,5.69,4.89,2.49,4.2,7.01,6.64,3.24,2.7,2.8,5.91,3.46,5.15,1.22,3
GCGCCTGGGGCAAAGCAGGTTACCATAAGGTTGG,0.19,-0.148,-0.679,-0.341,-1.26,0.474,0.0826,-0.405,-0.693,-0.771,0.355,-0.0318,-1.1,-1.44,-0.5,0.277,-0.671,0.359,-0.592,1.02
TTACCAAGATGAAAGGTCGTTGATGCACGCCTTG,1.32,1.82,0.225,1.6,-0.121,3.04,3.53,5.28,3.89,5.86,0.675,1.47,0.794,0.0757,1.13,2.08,0.245,2.24,0.444,1.55
GCGACTGGGGCATCAACAGGTTACCATAACTTAA,-0.21,0.22,-0.147,1.42,-0.367,1.48,1.15,0.92,-0.0267,0.231,3.85,3.26,0.132,-0.496,0.784,0.139,-0.425,0.551,-0.516,0.911
CCTTACGGGTCACTCCTGGTTATAGCATCGGAGT,4.24,5.52,-0.0362,3.01,0.134,4.2,2.76,3.54,0.987,2.25,2.58,3.35,0.273,-0.731,1.77,2.67,0.0261,3.18,0.288,3.55
ATATGTAGGTTAGCTGGGGTCATTTAGACTAGGC,4.36,5.92,3.36,4.92,1.13,5.22,5.68,5.12,2.41,4.22,6.26,6.32,1.68,2.06,2.64,6.23,3.22,5.08,0.828,2.89
CCTACTGGGCCAGTCAGAGGTCATTGATCATATG,2.43,3.71,5.39,3.58,-0.105,3.66,2.18,3.32,0.876,2.2,3.73,3.52,-0.533,-0.399,2.3,4.85,1.42,4.37,0.375,2.92
TCTATTAGTTGAAGGGCAACCCACGAGTCCGTTT,0.7,1.04,0.728,1.18,0.631,1.08,0.343,2.04,3.83,2.89,2.65,0.706,0.623,0.929,1.43,1.02,1.09,0.823,1.21,1.65
TCATATAGGTAAACAGGTGAAAGTTCGTAAGTTA,1.01,1.3,1.04,1.4,-0.228,4.15,7.28,6.52,5.93,7.06,4.94,5.28,1.8,1.15,1.88,2.07,2.12,2.61,2.02,1.25
ACAGACAGCTGAGTGAAGGTAACTCAGCTGGACG,-0.287,-0.122,-0.822,-0.496,-0.626,-0.464,0.214,-0.699,-0.617,-0.561,-0.835,-0.364,-0.856,-0.718,-1.12,-0.593,-0.603,-0.513,-0.693,-0.274
CCTTACGGGTCACTGCAGGTTATAGCATCGGAGT,5.36,7.22,1.13,5.01,0.0222,4.88,3.68,4.35,1.16,3.15,3.51,3.76,-0.541,-0.0144,1.95,4.74,0.0878,4.05,0.239,3.97
GCAGACAGGTGAAACGCAGGTAACTCTGGGTGGC,-0.204,-0.034,-0.674,-0.472,-1.14,0.489,0.484,0.284,-0.673,-0.347,1.28,0.558,-1.09,-1.05,-0.859,-0.322,-1.1,0.0559,-1.16,0.63
AGTCAAAGTTCAGGACGAGGTATCGTAAAGCACG,3.59,3.83,1.22,1.59,-0.0231,2.98,3.89,4.58,1.74,3.93,-0.507,0.996,0.0216,0.419,1.39,2.32,1.4,2.06,0.462,4.09
GCTAGCAGGCCATTTGCGTCACTCAATGACGGGC,-0.489,-0.808,-0.589,-1.15,-0.965,-0.622,0.189,-0.578,-0.911,-0.185,1.06,-0.0589,-0.895,-0.638,-1.08,-0.562,-0.856,-0.774,-1.25,-0.167
GTACCAAGGTGAATAGATCGTTGATGAGTAGGCG,0.377,0.133,-0.179,-0.113,-0.522,0.852,0.853,0.705,0.296,0.417,1.62,1.74,0.415,0.448,0.785,-0.0465,-0.049,0.221,0.712,1.13
CCTCGGAGGACAGGAGGTCAGAGCTGTCCGCTTT,1.56,1.79,0.686,1.2,-0.929,1.96,-0.08,0.65,-0.913,-0.13,0.39,0.452,-1.92,-2.09,1.28,1.81,-0.0765,2.05,-0.0884,2.82
TCATATCGGTAAACAGGTGAAAGTCCGTAAGTTA,0.957,0.857,0.341,0.799,0.0218,1.89,1.04,2.91,4.03,3.5,2.55,2.3,0.278,0.853,0.999,0.657,0.286,0.933,1.19,0.764
ATAAGTAGGTTAGCTGGGGTCATTCAGACTAGGC,4.71,5.52,3.28,4.94,1.18,5.41,6.1,5.42,3,5.01,6.73,6.66,3.65,1.92,3.63,6.42,4.39,5.76,1.28,3.24
GCTATTAGTTGAAAGGGCGACCGAATGATTCTCG,-0.184,0.0609,-0.118,0.0118,-0.239,0.973,1.72,3.27,1.2,3.05,0.652,-0.0504,-0.223,-0.65,0.251,-0.1,-0.523,0.097,-0.0879,0.699
TCGAGTAGGTAACCAATGGGGCATTCAGCTTTCT,-0.177,0.0243,-0.581,0.362,-0.995,0.488,-0.0874,0.632,1.08,0.602,2.5,1.74,-0.421,-0.752,-0.5,-0.372,-0.877,-0.292,-0.817,0.0352
CCTAGTTGGTCAGGAGTTCACACACCGGATATGA,1.64,2.22,1.92,1.85,0.3,2.2,1.24,1.95,0.752,1.49,1.01,1.1,0.396,0.284,2.47,3.66,3.68,2.36,1.42,2.39
CCAGACATGTGAGAAGGTAACTCAGCCTCGATTA,-0.141,0.0863,0.298,-0.057,0.106,-0.106,0.462,-0.748,-0.305,-0.419,0.325,-0.238,0.124,0.154,0.72,-0.0196,0.307,0.384,1.03,-0.14
CGTCCAAAGTCATAGGAGGTCAGTGAAGACAGAT,2.25,4.11,1.4,2.44,0.026,2.82,0.638,0.912,-0.0337,0.296,0.497,1.53,0.0341,0.213,1.59,3.35,1.12,2.86,1.34,2.7
ACTAGCAGGCCAAGTTTGGCTCACTCAAACAAAG,-0.477,-0.516,-0.635,-0.722,-0.853,-0.363,-0.294,-0.625,-0.674,-0.715,0.281,0.0532,-0.751,-1.04,-0.78,-0.576,-0.582,-0.454,-0.674,0.218
ATATGTAGGTTAAGGGTCATTCACGTTGGTTCGC,5.72,4.91,2.96,4.5,1.26,6.49,11.8,9.66,9.95,11.2,7.26,8.08,3.39,2.65,4.43,4.79,0.957,5.91,1.47,3.54
